Pol eta inh = qHTS for Inhibitors of Polymerase Eta; DNA polymerase eta (Homo sapiens), Q9Y253; recombinant Pol eta, fluorescent DNA replication assay; Potency, µM (doses to about 114 µM), actives largely listed as inhibitors; hit rate 1.2% among 390,000; AID 588591, 2011
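Pol eta at 10 nM preincubated with compounds 15 min at room temperature; reaction started with fluorescent substrate (50 nM final) and read kinetically at 0 and 10 min.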
APE1 inh-1 = qHTS Assay for Inhibitors of the Human Apurinic/apyrimidinic Endonuclease 1 (APE1) | Potency, µM (doses to about 65.8 µM), most hits filed as inhibitors | recombinant APE1, TAMRA/BHQ-2 abasic DNA cleavage fluorescence | hit rate 0.35% among 350,000 | DNA repair nuclease/redox regulator APEX1 (Homo sapiens), P27695; also: nearly all actives have a fitted effect of over 55% in size
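APE1 at 0.75 nM final was preincubated with compound 15 min at room temperature, then 50 nM double-stranded THF abasic-site substrate (5'-TAMRA/3'-BHQ-2) was added. Fluorescence (ex 525/em 598 nm) was read kinetically; third-minus-first read gave activity.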
L3MBTL1 inh = qHTS Assay for the Inhibitors of L3MBTL1 | Lethal(3)malignant brain tumor-like protein 1 (Homo sapiens), Q9Y468 | AlphaScreen L3MBTL1–H3K9me1 peptide binding | Potency, µM (titrated, usually from 57.1 µM), most hits filed as inhibitors | hit rate 0.66% among 230,000 | AID 485360, 2010; also: nearly all actives have a fitted effect of over 60% in size
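L3MBTL1 50 nM + b-AHA-H3(1-15)K9me1 75 nM, 30 min RT; compound added, 30 min RT; streptavidin donor/Ni-chelate acceptor beads 10 ug/mL each final, 30 min RT dark; AlphaScreen read.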
Pol iota inh = qHTS for Inhibitors of Polymerase Iota | AID 588590, 2011 | Pol iota fluorescent replication assay, 10 min | hit rate 1% among 390,000 | DNA polymerase iota (Homo sapiens), Q9UNA4 | Potency, µM (doses to about 115 µM), usual class: inhibitors
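Pol iota at 10 nM preincubated 15 min with compounds at room temperature; reaction started with fluorescent substrate, 50 nM final. Fluorescence read kinetically at 0 and 10 min; buffer-only wells as negative control.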
Pol kappa inh = qHTS for Inhibitors of Polymerase Kappa. DNA polymerase kappa (Homo sapiens), Q9UBT6. purified Pol kappa, fluorescent DNA synthesis assay, 10 min. Potency, µM (doses to about 107 µM), actives largely listed as inhibitors. hit rate 0.53% among 400,000. AID 588579, 2011
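Activity was followed as the change in fluorescence between reads at 0 and 10 min after starting the reaction with 50 nM substrate. Beforehand, 10 nM polymerase had been preincubated with compound for 15 min at room temperature.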
Pol beta inh = qHTS Assay for Inhibitors of DNA Polymerase Beta. AID 485314, 2010. hit rate 1.3% among 340,000. P06746. Pol beta primer extension/strand displacement, fluorescence kinetic. Potency, µM (highest dose often 114 µM), most hits filed as inhibitors
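Pol beta (10 nM) was preincubated with compound for 15 min at room temperature. The reaction was then started with 50 nM substrate and read immediately and after a further 10 min at room temperature.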
DNA dye displace = Counterscreen for APE1 Inhibitors: Fluorescent Dye Displacement Assay; shares compounds with APE1 inh-1; DNA fluorescent dye displacement counterscreen, fluorescence; Potency, µM (titrated, usually from 28.5 µM), hits mostly inhibitors; hit rate 7% among 480; AID 2564, 2010;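 also: loss of thiazole orange fluorescence as the dye is displaced from duplex DNA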
Endo IV inh = Counterscreen for APE1 Inhibitors: qHTS Assay for Inhibitors of Endonuclease IV. shares compounds with APE1 inh-1. E. coli Endo IV, fluorogenic AP-site DNA cleavage. Potency, µM (titrated, usually from 27.1 µM), actives largely listed as inhibitors. hit rate 4% among 560. AID 2565, 2010
APE1 inh-2 = Confirmation qHTS Assay for Inhibitors of the Human Apurinic/apyrimidinic Endonuclease 1 (APE1). Potency, µM (doses to about 57.1 µM), hits mostly inhibitors. hit rate 44% among 750. shares compounds with APE1 inh-1. purified APE1, fluorogenic abasic-site DNA cleavage; also: nearly all actives have a fitted effect of over 30% in size
APE1 FP = qHTS FP-Based Assay for Inhibitors of the Human Apurinic/apyrimidinic Endonuclease 1 (APE1); APE1 binding to TAMRA-labelled double-stranded DNA, fluorescence polarization displacement; Potency, µM (top dose mostly 28.5 µM), actives largely listed as inhibitors; hit rate 7% among 480; shares compounds with APE1 inh-1
A number is an active result. Only some compounds are listed: those with a hit (about 2.5% of all), similar ones and a draw of the others. Calls follow the shape of the dose curve; as a rule, active = well fitted curve in the direction sought with a large enough effect; inconclusive = small, poorly fitted or top-dose-only effect, or another doubt; inactive = no such curve, though single readings can be large; an effect the other way counts as inactive or inconclusive.

How did O=C(NCc1ccc(F)cc1)C(=O)NCC(c1ccco1)S(=O)(=O)c1cccs1 (stereo not drawn) do in these assays?
Pol eta inh: inactive; Pol iota inh: inactive; Pol kappa inh: inactive; Pol beta inh: inactive

How did CCOc1ccc(CN2CCN(c3ncnc4scc(-c5ccccc5)c34)CC2)cc1 do in these assays?
Pol eta inh: inactive; APE1 inh-1: inactive; Pol iota inh: inactive; Pol kappa inh: inactive; Pol beta inh: inactive

What do the screens show for `O=c1c(Cl)c(NCCCO)cnn1-c1nc2ccccc2[nH]1`?
Pol eta inh: inactive; APE1 inh-1: inactive; L3MBTL1 inh: inactive; Pol iota inh: inconclusive; Pol kappa inh: inactive; Pol beta inh: inactive

What do the screens show for `COc1cccc(CN(C)C(=O)c2ccc3nccnc3c2)c1`?
Pol eta inh: 12.6µM; APE1 inh-1: inactive; Pol iota inh: inconclusive; Pol kappa inh: inactive; Pol beta inh: 39.8µM

Results for Cc1cc(NC(=O)COc2cccc(C)c2C)no1 ?
Pol eta inh: inactive; APE1 inh-1: inactive; L3MBTL1 inh: inactive; Pol iota inh: inactive; Pol kappa inh: inactive; Pol beta inh: inconclusive

Results for Cc1ccc(C(=O)Nc2ccc(F)cc2)o1 ?
Pol eta inh: inactive; APE1 inh-1: inactive; L3MBTL1 inh: inactive; Pol iota inh: inactive; Pol kappa inh: inactive; Pol beta inh: inconclusive

Results for CCOC(=O)NC1(NCc2ccccc2)Oc2ccccc2O1 ?
Pol eta inh: inactive; APE1 inh-1: 2.5µM; L3MBTL1 inh: inactive; Pol iota inh: inconclusive; Pol kappa inh: inconclusive; Pol beta inh: inactive; DNA dye displace: inactive; Endo IV inh: inactive; APE1 inh-2: inconclusive; APE1 FP: inactive

How did O=C(Nc1nc2c(s1)CCCC2)c1ccc(Br)s1 do in these assays?
Pol eta inh: inactive; APE1 inh-1: inactive; L3MBTL1 inh: inactive; Pol iota inh: 79µM; Pol kappa inh: inactive; Pol beta inh: inactive

How did Cc1ccc(NC(=O)CCc2nnc3ccc(NCc4ccco4)nn23)cc1F do in these assays?
Pol eta inh: inactive; APE1 inh-1: inactive; Pol iota inh: inconclusive; Pol kappa inh: inactive; Pol beta inh: inactive

What do the screens show for `CCOc1ccc(CCNC(=O)c2cc3cc4cc(OC)ccc4nc3s2)cc1OCC`?
Pol eta inh: inactive; Pol iota inh: inactive; Pol kappa inh: inactive; Pol beta inh: 14µM

How did COC(=O)c1ccc(COc2ccc3c(C)c(C)c(=O)oc3c2C)o1 do in these assays?
Pol eta inh: inactive; APE1 inh-1: inactive; L3MBTL1 inh: inactive; Pol iota inh: inactive; Pol kappa inh: inactive; Pol beta inh: inactive
